High-throughput results from PubChem BioAssay.
NSD2 HMT inh: blocks human histone methyltransferase NSD2. O96028. NSD2 peptide methylation, AlphaScreen, 120 min. inhibition, % at 12.5 µM. hit rate 0.54% among 310,000; in the data active = inhibition above about 50%
Target sequence (O96028 whole entry, looked up): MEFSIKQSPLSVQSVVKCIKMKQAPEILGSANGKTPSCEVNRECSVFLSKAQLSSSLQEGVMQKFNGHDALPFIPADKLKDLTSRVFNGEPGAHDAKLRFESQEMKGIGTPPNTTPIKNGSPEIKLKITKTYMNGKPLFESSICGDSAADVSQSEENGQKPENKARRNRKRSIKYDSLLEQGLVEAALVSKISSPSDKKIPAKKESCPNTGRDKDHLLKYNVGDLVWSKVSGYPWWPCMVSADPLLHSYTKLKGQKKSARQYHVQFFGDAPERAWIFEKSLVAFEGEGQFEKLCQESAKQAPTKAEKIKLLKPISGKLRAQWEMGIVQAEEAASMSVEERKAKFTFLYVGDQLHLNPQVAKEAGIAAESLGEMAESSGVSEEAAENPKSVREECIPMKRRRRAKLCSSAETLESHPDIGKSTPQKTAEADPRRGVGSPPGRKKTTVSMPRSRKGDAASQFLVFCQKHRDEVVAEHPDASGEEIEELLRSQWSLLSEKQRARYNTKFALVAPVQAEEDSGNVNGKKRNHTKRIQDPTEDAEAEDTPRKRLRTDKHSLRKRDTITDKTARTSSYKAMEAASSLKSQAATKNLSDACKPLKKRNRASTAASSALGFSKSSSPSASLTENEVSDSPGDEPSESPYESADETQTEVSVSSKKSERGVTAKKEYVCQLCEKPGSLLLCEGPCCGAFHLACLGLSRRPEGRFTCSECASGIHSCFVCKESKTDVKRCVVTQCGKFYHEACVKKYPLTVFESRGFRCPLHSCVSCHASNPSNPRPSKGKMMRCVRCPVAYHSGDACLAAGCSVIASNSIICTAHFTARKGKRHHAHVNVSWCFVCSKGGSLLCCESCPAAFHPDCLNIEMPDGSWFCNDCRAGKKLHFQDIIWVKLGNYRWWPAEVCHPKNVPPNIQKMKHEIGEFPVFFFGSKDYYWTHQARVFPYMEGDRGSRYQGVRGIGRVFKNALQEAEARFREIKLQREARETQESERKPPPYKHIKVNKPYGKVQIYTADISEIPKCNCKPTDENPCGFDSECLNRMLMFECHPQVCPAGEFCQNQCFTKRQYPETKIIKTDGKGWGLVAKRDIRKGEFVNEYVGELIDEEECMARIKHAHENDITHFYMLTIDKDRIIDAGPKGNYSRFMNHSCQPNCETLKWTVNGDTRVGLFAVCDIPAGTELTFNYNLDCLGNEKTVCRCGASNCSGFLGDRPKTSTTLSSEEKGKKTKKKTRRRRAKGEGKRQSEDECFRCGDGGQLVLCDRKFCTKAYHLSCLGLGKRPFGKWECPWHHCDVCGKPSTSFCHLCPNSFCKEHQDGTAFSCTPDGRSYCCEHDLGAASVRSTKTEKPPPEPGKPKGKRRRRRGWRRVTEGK
Glyco luc inh: N-linked glycosylation inhibition; hit rate 0.23% among 360,000; reporter increase, % at 12.5 µM; D54 ERlucT glycosylation luciferase reporter, 24 h; percent of 100 nM tunicamycin response;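 active = mean luciferase reporter signal, scaled so untreated is 0 and the glycosylation-blocking control 100, at or above a set limit in every replicate; inconclusive = mean reaches the limit but not every replicate does; inactive = mean below the limit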;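 also: luciferase carries N-glycosylation sites so blocking glycosylation raises the light; 0% = median of neutral control wells and 100% = median of 100 nM tunicamycin wells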
MITF TRPM1 inh: reduces MITF-dependent TRPM1 promoter luciferase signal. SK-MEL-5 TRPM1 promoter luciferase, 24 h. inhibition, % at 12.5 µM. hit rate 0.83% among 330,000;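 active = mean inhibition across replicates of 60% or more, whatever share of single replicates reaches that level; inconclusive = some that reach 60%, reason not given; inactive = mean inhibition across replicates below 60%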
MITF TRPM1 HTS: MITF TRPM1 promoter activation in melanoma cells | SK-MEL-5 TRPM1-promoter luciferase, 24 h; % of positive control, neutral wells = 0 | activation, % at 12.5 µM | hit rate 0.75% among 300,000;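 active = mean activation of at least 80% with every replicate also reaching 80%; inconclusive = mean reaches 80% but some replicate falls short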;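 also: 0% = neutral control wells and 100% = parthenolide positive control wells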
PfHsp90 yeast 2: inhibits growth of yeast expressing Plasmodium falciparum Hsp90; AID 504621; inhibition, % at 9.4 µM; S. cerevisiae expressing PfHsp90, BacTiter-Glo ATP, 48 h; yeast lacking PDR1 and PDR3 efflux regulators; hit rate 0.32% among 310,000;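 active = every replicate shows inhibition above about 80%, whatever the replicate mean, limit read from the data; inconclusive = mean inhibition reaches the set limit but some replicate falls short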;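 also: 0% = DMSO neutral controls and 100% = 20 µM radicicol positive controls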
Wnt bcat act: Wnt/beta-catenin pathway activation. Wnt/beta-catenin reporter cell assay, activator, plate reader. activation, % at 9.35 µM. hit rate 1.2% among 300,000. AID 743398; in the data active = activation above about 30%, passing the limit was not always enough; inconclusive = no clear call, values can overlap the other calls;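 also: 0% = neutral control wells and 100% = positive control wells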
Starred values were filed as active, the others as inactive; ? = inconclusive; . = not tested or not shown. A selection: hits, their analogues and other compounds. The true share with any hit is near 2.9%.

SMILES	NSD2 HMT inh	Glyco luc inh	MITF TRPM1 inh	MITF TRPM1 HTS	PfHsp90 yeast 2	Wnt bcat act
O=C(CCC(=O)Nc1ccccc1)N/N=C/c1ccco1	-1	4	-12	4	2	1
COc1ccc(NC2=CC(c3ccccc3)N(c3ccc(OC)cc3)C2=O)cc1 (stereo unspecified)	-2	6	.	.	.	12
Cc1ccc(N=c2ssnc2Cl)cc1	-3	3	2	-2	93*	5
O=C(Nc1ccccc1F)Nc1ccccc1N1CCCCC1	-1	-4	2	0	-2	47*
Cc1ccc2nc(-c3ccc(NC(=S)NC(=O)CC(C)C)cc3)sc2c1	-3	0	-37	.	.	52*
Cc1[nH][nH]c(=O)c1C(c1ccc(-c2cccc(Cl)c2)o1)c1c(C)[nH][nH]c1=O	.	16	8	-7	11	.
O=C(N/N=C\c1ccc([N+](=O)[O-])o1)C1COc2ccccc2O1 (stereo unspecified)	1	8	75*	-73	-25	-12
COc1ccc(Cn2c(SCc3ccccc3C)nc3cc(OC)c(OC)cc3c2=N)cc1	1	-12	84*	.	11	.
CCN(CC)CCCNc1ncnc2ccccc12	31	1	2	-1	-14	-2
O=C(/C(=C/c1ccc(Cl)cc1)c1nc2ccccc2[nH]1)c1cccs1	.	-9	95*	-95	.	.
CC(=O)c1sc(N/N=C\c2ccc(Br)cc2)nc1C	-4	6	-116	119*	-24	14
CC(=O)N/C(N)=N/c1nc(=O)c2ccccc2s1	-2	-2	-92	.	-5	29
COc1ccc(/C=C2\SC(=S)N(CC(=O)OCC(=O)Nc3cc(Cl)cc(Cl)c3)C2=O)cc1	-2	-1	0	5	4	38*
O=C(CNC(=O)c1ccccc1)N/N=C/c1ccc([N+](=O)[O-])s1	.	3	63*	-62	4	7
O=C(NC1=NCCS1)Nc1ccccc1	0	-8	-42	41	8	42*
O=C(O)c1ccc2c(=O)n(-c3ccc(F)c(Cl)c3)c(=S)[nH]c2c1	-2	-1	-5	3	8	-1
OC(Cn1cncn1)(c1ccc(F)cc1)c1ccc(Cl)cc1 (stereo unspecified)	-2	4	-4	3	94*	-1
c1ccc2c(c1)CC/C2=N/Nc1nc2ccccc2[nH]1	1	-11	-83	82*	0	7
Cc1ccc(NC(=O)c2sc3nc(C)cc(C)c3c2N)cc1	17	-14	-75	83*	-3	36*
CCN1CCCC1CN(Cc1cc2ccc(C)cc2[nH]c1=O)C(=S)Nc1ccc(OC)cc1 (stereo unspecified)	3	-5	13	-12	0	-3
COc1cccc2sc(N(CCN(C)C)C(=O)/C=C/c3cccs3)nc12	-1	-1	47	-45	13	-19
O=C(Nc1ccc2c(c1)OCO2)N1CCCc2ccccc21	1	-3	-32	31	-31	36*
COc1ccc(OC(=O)c2cc3ccccc3o2)cc1	0	2	2	2	0	.
O=C(O)CSCC(=O)Nc1ccc(Cl)cc1C(F)(F)F	-4	2	-9	9	-16	2
COc1cc2c(cc1OC)CN1CCc3cc(OC)c(OC)cc3C1C2 (stereo unspecified)	.	-1	.	.	.	-1
SMILES	NSD2 HMT inh	Glyco luc inh	MITF TRPM1 inh	MITF TRPM1 HTS	PfHsp90 yeast 2	Wnt bcat act
CC1CCN(c2nc(Cl)nc(Nc3ccc([N+](=O)[O-])cc3)n2)CC1	5	-5	-11	8	98*	-2
COc1cc(Cl)ccc1OCc1cc(C(=O)NCc2cc(C(C)C)no2)no1	-2	-2	-59	60	0	51*
CC(C)NC(=O)N1CCCN(c2nc3ccc(Cl)cc3s2)CC1	-1	-1	-15	19	45	31*
COc1ccc(C(=O)O/N=C(\N)c2ccc(Cl)cc2)cc1	-2	-2	-90	89*	-12	37*
CC(C)c1ccc(N=C2NN=C(c3cccs3)CS2)cc1	-2	-1	-91	100*	-7	-3
Cc1cccc(-n2nc3c(c2NC(=O)C2CC2)CS(=O)(=O)C3)c1C	-3	-3	-4	5	15	0
Cc1ccc2nc(-c3ccc(O)cc3)oc2c1	-1	-11	-72	59	11	14
COc1ccc(NC(=O)CSc2nc3ccccc3c(=O)n2CCC(=O)N2CCCCC2)cc1	1	-2	8	-5	6	-3
COc1cccc(/C=C/c2ccc3cccc(O)c3n2)c1	1	-9	-6	4	103*	?
CCn1ccnc1[C@@H]1C[C@H]2CN(Cc3cccc(Cl)c3)C(=O)[C@]23CCCN13	-4	-1	7	-7	-19	0
CCCc1cc(=O)oc2cc(OCC(=O)NCCN3CCOCC3)c(Cl)cc12	-1	4	.	.	.	-2
O=C(OCc1ccccc1)N1CCC2CC1c1ccc(N3CCN(Cc4ccc5c(c4)OCO5)CC3)cc12 (stereo unspecified)	.	-6	.	.	.	-1
c1cnc(SCCOc2cccc3ccccc23)nc1	0	-1	-99	106*	13	.
Cc1c(Cl)cc(-n2cnnn2)cc1[N+](=O)[O-]	-1	3	2	2	-1	-2
NC(=O)C1=C[C@@H](c2ccc(Br)cc2)C[C@@H](OCCCCO)O1	.	2	-6	-2	.	0
Cc1cc2nc(-c3ccc(SCC(=O)Nc4nccs4)nc3)[nH]c2cc1C	0	5	74*	-71	-14	.
Oc1ccc(CN2CCN(Cc3ccccc3)CC2)c2cccnc12	.	7	28	.	.	6
COc1ccc2c(c1OC)C(=O)N(c1ccc(F)cc1)C2	-1	0	-69	?	5	38*
C=CCNc1ncnc2c1cnn2-c1cccc(C)c1	.	-6	-70	66	9	26
COc1ccc(C(=O)C(CCC(CNC(C)(C)C)C(=O)c2ccc(OC)cc2)CNC(C)(C)C)cc1 (stereo unspecified)	10	-16	95*	-96	12	.
COc1cccc(-c2nnc(NC(=O)c3cccs3)s2)c1	4	3	-48	52	15	-1
O=C1N[C@H]2CC=C[C@H]2N(Cc2cccs2)c2ccccc21	.	54*	-4	9	10	-2
CN1C(=O)CSc2ccc(NC(=O)Nc3ccccn3)cc21	2	31*	-130	143*	.	1
O=[N+]([O-])c1cc(Cl)c2cccnc2c1O	1	0	8	-6	-44	0
